Data on 40 compounds can be found in PubChem BioAssay (NCI).

About 83,000 compounds went through this panel and 20% of them were active in at least one assay; those are over-represented in the sample as a whole.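 Interpretation: 100, growth as untreated; towards 0, rising growth inhibition; 0, no net growth; 0 to -100, cell death. Compounds scoring below 10 were considered active.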 Unmarked numbers belong to inactive results. Active and inactive are the calls of the source.

This assay has as its system ACHN renal. Nature of the assay: NCI-60 one-dose screen, 48 h (100 = growth as untreated, 0 = no growth, -100 = all killed). To be noted: 10 µM unless noted. As for the experimental part:
Growth inhibition of the ACHN human tumor cell line is measured as a screen for anti-cancer activity. Cells are grown in 96 well plates and exposed to the test compound for 48 hours. Compounds are tested at a single concentration, which is 10^-5 M for most compounds. The reported endpoint is percent growth (GI% or GIPRCNT), where numbers from 0 - 100% represent growth inhibition, and numbers from -100% - 0 represent cell death. For example, a value of 40 represents 60% growth inhibition. A value of 0 means no net growth occurred over the course of the experiment. A value of -40 indicates 40% of cells at the beginning of the experiment died by the end of the experiment. A value of -100 means all cells are dead at the end of the experiment.
NCI-60 Human Tumor Cell Lines Screen was performed using the standard one-dose NCI protocol, which is described in more detail at https://dtp.cancer.gov/discovery_development/nci-60/default.htm.
Compounds with GIPRCNT values below 10 were considered active. Activity score was based on GIPRCNT using the following formula: […]
Score is 0 for GIPRCNT values of 100 or above, 50 for GIPRCNT values of 0, and 100 for GIPRCNT values of -100.
As for `CCCCCCCCn1ccc2cc(NC(=O)Cn3cc(CN4CCCC4)nn3)ccc21`, the growth is 89.4%.

On to `NC(=O)c1ccc[n+](Cc2ccc(Cl)cc2Cl)c1`, for which the growth was 109%.

With `COc1ccc(N2CCN(c3nc(-c4cc(OC)c(OC)c(OC)c4)nc4ccccc34)CC2)cc1`, the growth was 90.6%.

With `Cc1cc(C)c2c(-c3nnc(N)s3)cc(=O)oc2c1`, the growth was 105%.

As for `C=C(C)[C@@H]1CC[C@]2(C)[C@H](CC=C3[C@@H]4CC(C)(C)CC[C@]4(C(N)=O)CC[C@]32C)[C@@]1(C)CCC#N`, the growth was 20.8%.

Consider `O=C1OC(c2nc3ccccc3s2)=C/C1=C\c1ccc(O)cc1`, for which the growth is 99.5%.

For `S=C(Cc1ccc2c(c1)CCCC2)N1CCOCC1`, the growth was 101%.

In the case of `COc1ccc(/C=C/c2c(C(=O)/C=C/c3cccs3)c(C)nc3ccccc23)cc1`, the growth is 82.2%.

For the compound `COc1cc(C2CC(=O)Nc3c2c(C)nn3-c2nc3ccccc3[nH]2)c(OC)c2c1OCO2` (stereo not given), the growth is 86.2%.

For `O=C(O)C1CCC(=O)N1C(=O)OCc1ccccc1` (stereo not given), the growth was 96.3%.

As to `COc1ccc(C2=NN(C(=O)c3cc(OC)c(OC)c(OC)c3)C(c3ccc(Cl)cc3)C2)cc1OC` (stereo not given), the growth was 43.3%.

Turning to `O=C1/C(=C/c2ccccc2)CCc2nc3ccccc3c(/C=C/c3ccc(Cl)cc3)c21`, the growth is 97.3%.

Regarding `Cc1c(C)c2c(c(C)c1OCC(=O)O)CC[C@@](C)(CCC[C@@H](C)CCC[C@@H](C)CCCC(C)C)O2`, the growth is -31.9% [50 µM] (active).

For `CCCCC1CCCCN1C(=O)OCC` (stereo not given), the growth was 103%.

In the case of `C[n+]1cc2cc(C(N)=O)[nH]c3c(=N)c(Cl)c(N)c1c23`, the growth is 39%.

For the compound `c1coc(-c2c3ccc(=[N+]4CCCCC4)cc-3oc3cc(N4CCCCC4)ccc23)c1`, the growth is -95.9% (active).

Consider `N/C(=N/N=C/c1ccccc1)N/N=C\c1ccccc1`, for which the growth was 76%.

As to `C=CCn1c(C)nc2cc(Nc3nc(N4CCCC4)nc4ccccc34)ccc21`, the growth was 103%.

On to `CCN(CC)Cc1cccc(C(=O)OC)c1`, for which the growth is 96.6%.

As to `O=C(CSc1nnc(-c2ccc(NC(=O)c3cccnc3)cc2)o1)N[C@@H](Cc1ccc(O)cc1)C(=O)O`, the growth is 98.6%.

`CCN(CC)c1ccc2nc3c4ccccc4c(=NC(=O)c4ccccc4-c4c5ccc(N(CC)CC)cc5[o+]c5cc(N(CC)CC)ccc45)cc-3oc2c1`: the growth was 73.6%.

As for `O=C(Nc1ccccc1Cl)Oc1ccc(-c2ccccc2)cc1`, the growth was 101%.

As to `COc1cc(N2C(=O)c3nccnc3C2=O)cc(OC)c1OC`, the growth is 112%.

As to `NC(=N\N=C/c1ccccc1[N+](=O)[O-])/C(N)=N\N=C/c1ccccc1[N+](=O)[O-]`, the growth is 109%.

As to `Cc1cc(NCCCCNc2ccnc3cc(Cl)ccc23)nc(Nc2ccc(C(=O)N3CCCC3)cc2)n1`, the growth is 60.7%.

Turning to `Cc1ccc(NCCN(C)C)c2c(=O)c3ccccc3sc12`, the growth was 3.03% (active).

In the case of `c1ccc2cc3nc4cc5ccccc5cc4nc3cc2c1`, the growth is 97.4%.

Turning to `CCOC(=O)C/C(C)=N\NC(=O)c1ccncc1`, the growth is 103%.

Take `COc1ccc(-c2nc3c(N)c(CO)c(C)nc3o2)cc1`: the growth was 112%.

In the case of `CCN(CC)CCCNc1ccc(Nc2ccc(OC)cc2)cc1`, the growth is 94.1%.

In the case of `CC(=O)N1N=C(c2ccc(Nc3nc(Nc4ccc(F)cc4)nc(Nc4ccc(F)cc4)n3)cc2)CC1c1cccc([N+](=O)[O-])c1` (stereo not given), the growth is 93%.

Consider `CCc1ccccc1-n1c(-c2ccc(Cl)cc2)cc(-c2ccc(Cl)cc2)c(C#N)c1=O`, for which the growth was 98.8%.

In the case of `CN1CCN(CC(=O)Nc2nc(-c3cccc(NS(=O)(=O)c4cccc5c(N(C)C)cccc45)c3)cs2)CC1`, the growth was 82.3%.

On to `COc1ccc2c(c1)C(=O)/C(=C/c1cccc(OCC(=O)Nc3nc(C)c(C)s3)c1)O2`, for which the growth is -56.5% (active).

For `Cc1ccc(-c2cc(-c3cccnc3)[nH]c(=O)c2C#N)cc1`, the growth is 103%.

For the compound `COC(=O)CCC1=C(C)C2=NC1=CC1=NC(=CC3=NC(=Cc4[nH]c(/c(=C(/C)O)c4C)=C2)C(C(C)=O)=C3C)C(C)=C1CCC(=O)OC`, the growth is 103%.

As for `Cc1cccc(Cc2cnc(NC(=O)/C=C/c3ccco3)s2)c1`, the growth was 35.3%.

Consider `COc1ccc(NC(=O)CSc2nc(C)c(C(C)=O)n2-c2ccc([N+](=O)[O-])cc2)cc1`, for which the growth is 95.6%.

In the case of `Cc1ccc(Cl)c(NS(=O)(=O)c2ccc(-c3cnc(C4CC4)o3)cc2)c1`, the growth is 36%.

Take `O=C1CCc2c(sc3[nH]c(=S)n(-c4ccc(OC(F)(F)F)cc4)c(=O)c23)C1`: the growth was 80.3%.
